Tests used:
Assay in all cases: PBM binding z-score (relative to random genomic background probes); higher = stronger binding; sequences stand for … in GC…GCGATTGACAGCGTAGAATGAAGG
[1] = tested on: FXR:RXRa (NR concentration 270 nM, RXRa partner concentration 90 nM)
Procedure, shortened: (§1)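 For binding z-scores, the reference was random background probes on custom Agilent 4×180K protein-binding microarrays. These arrays were incubated 1 h with ligand-free nuclear receptor dimers in PBS pH 7.4, 2% milk, 0.02% Triton X-100, 1 mM DTT, 0.2 mg/mL BSA and 0.4 mg/ml salmon testes DNA. Fluorescence was scanned after antibody detection of each partner (one per run) and regression-normalized.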

[2] = tested on: LXRa:RXRa (NR concentration 270 nM, RXRa partner concentration 90 nM)
Procedure, shortened: as §1

[3] = tested on: LXRa homodimer (NR concentration 270 nM)
Procedure, shortened: as §1

[4] = tested on: LXRb homodimer (NR concentration 270 nM)
Procedure, shortened: as §1

[5] = tested on: PPARa:RXRa (NR concentration 270 nM, RXRa partner concentration 90 nM)
Procedure, shortened: as §1

[6] = tested on: PPARg:RXRa (NR concentration 180 nM, RXRa partner concentration 90 nM)
Procedure, shortened: as §1

[7] = tested on: PPARg:RXRa 270nM:90nM, anti-RXR (NR concentration 270 nM, RXRa partner concentration 90 nM)
Procedure, shortened: as §1

[8] = tested on: PPARg:RXRa 30nM:10nM, anti-RXR (NR concentration 30 nM, RXRa partner concentration 10 nM)
Procedure, shortened: as §1

[9] = tested on: PPARg:RXRa 90nM:30nM, anti-RXR (NR concentration 90 nM, RXRa partner concentration 30 nM)
Procedure, shortened: as §1

[10] = tested on: LXRb:RXRa (NR concentration 270 nM, RXRa partner concentration 90 nM)
Procedure, shortened: as §1

AGAATGAGGTTACCAAAGATCAGTGAAACGCTTG
PBM binding z-score [1]: 1.73 | PBM binding z-score [2]: 6.11 | PBM binding z-score [3]: 0.0874 | PBM binding z-score [4]: -0.00616 | PBM binding z-score [5]: 3.4 | PBM binding z-score [6]: 2.6 | PBM binding z-score [7]: 2.57 | PBM binding z-score [8]: 1.19 | PBM binding z-score [9]: 2.06

GCTTACGGGTCAAAGGTTAAAGCATGAATAGAAT
PBM binding z-score [1]: 7.68 | PBM binding z-score [2]: 6.08 | PBM binding z-score [3]: 0.955 | PBM binding z-score [4]: 0.412 | PBM binding z-score [5]: 7.2 | PBM binding z-score [6]: 11.8 | PBM binding z-score [7]: 9.59 | PBM binding z-score [8]: 9.12 | PBM binding z-score [9]: 10.3

CCTACTGGGCCACGAAAGGTGATTGATTCAGTGA
PBM binding z-score [1]: -0.0481 | PBM binding z-score [2]: 0.0469 | PBM binding z-score [3]: -0.496 | PBM binding z-score [4]: -0.883 | PBM binding z-score [5]: 1.75 | PBM binding z-score [6]: 2.08 | PBM binding z-score [7]: 1.68 | PBM binding z-score [8]: 0.232 | PBM binding z-score [9]: 0.958

TCGAGTAGGTTACGGGGGCGTTCAGGGATGAAGA
PBM binding z-score [1]: 1.63 | PBM binding z-score [2]: 2.21 | PBM binding z-score [3]: 0.585 | PBM binding z-score [10]: 4.83 | PBM binding z-score [6]: 4.72 | PBM binding z-score [7]: 4.75 | PBM binding z-score [8]: 2.93 | PBM binding z-score [9]: 3.91

TCTAGTTCGTCACGGAGGTCACACACGACGGGTA
PBM binding z-score [1]: 3.69 | PBM binding z-score [2]: 3.72 | PBM binding z-score [3]: 2.25 | PBM binding z-score [4]: 1.17 | PBM binding z-score [5]: 4.1 | PBM binding z-score [6]: 2.17 | PBM binding z-score [7]: 3.67 | PBM binding z-score [8]: 3.62 | PBM binding z-score [9]: 3.42

TCTAGTTGGTCAAAGGTCAAACACTCGAAATGCG
PBM binding z-score [1]: 6.51 | PBM binding z-score [2]: 6.59 | PBM binding z-score [3]: 5.24 | PBM binding z-score [4]: 2.77 | PBM binding z-score [5]: 6.82 | PBM binding z-score [6]: 11.2 | PBM binding z-score [7]: 10.3 | PBM binding z-score [8]: 9.94 | PBM binding z-score [9]: 11

GCTTACGGGTCAAAAGTTATAGCATGAATAGAAT
PBM binding z-score [1]: 5.09 | PBM binding z-score [2]: 3.43 | PBM binding z-score [3]: 0.0533 | PBM binding z-score [4]: 0.409 | PBM binding z-score [5]: 5.64 | PBM binding z-score [6]: 6.49 | PBM binding z-score [7]: 6.55 | PBM binding z-score [8]: 4.03 | PBM binding z-score [9]: 6.2

ACTCGGAGGACAAAGGTGAGAGCTACGCCAGTGA
PBM binding z-score [1]: 0.567 | PBM binding z-score [2]: 0.58 | PBM binding z-score [3]: -0.14 | PBM binding z-score [4]: -0.434 | PBM binding z-score [5]: 2.81 | PBM binding z-score [6]: 4.53 | PBM binding z-score [7]: 5.16 | PBM binding z-score [8]: 3.49 | PBM binding z-score [9]: 5.42

CCTACTGGGCCAAGGTCATTGACCAGTCAAAGCA
PBM binding z-score [1]: 3.77 | PBM binding z-score [2]: 4.03 | PBM binding z-score [3]: 1.67 | PBM binding z-score [4]: -0.702 | PBM binding z-score [5]: 4.03 | PBM binding z-score [6]: 4.3 | PBM binding z-score [7]: 4.66 | PBM binding z-score [8]: 2.17 | PBM binding z-score [9]: 4.38

AGTCAAAGTTCATCAAGGTAACGTAAGATATGCT
PBM binding z-score [1]: 6.08 | PBM binding z-score [2]: 5.78 | PBM binding z-score [3]: 4.24 | PBM binding z-score [4]: 1.31 | PBM binding z-score [5]: 4.64 | PBM binding z-score [6]: 6.46 | PBM binding z-score [7]: 6.38 | PBM binding z-score [8]: 3.52 | PBM binding z-score [9]: 5.75

AGTCGGAGGACAAAGGTCAGAGCTACGCCAGTGA
PBM binding z-score [1]: 3.97 | PBM binding z-score [2]: 4.34 | PBM binding z-score [3]: 1.6 | PBM binding z-score [4]: 0.26 | PBM binding z-score [5]: 5.01 | PBM binding z-score [6]: 7.55 | PBM binding z-score [7]: 7.07 | PBM binding z-score [8]: 5.94 | PBM binding z-score [9]: 7.56

GTACCAAGGTGAATAGGTCGTTGATGAGTAGGCG
PBM binding z-score [1]: 0.835 | PBM binding z-score [2]: 0.771 | PBM binding z-score [3]: -0.075 | PBM binding z-score [4]: -0.364 | PBM binding z-score [5]: 2.08 | PBM binding z-score [6]: 1.61 | PBM binding z-score [7]: 1.8 | PBM binding z-score [8]: 0.486 | PBM binding z-score [9]: 1.17

CGTCCAAGGTAAATGCTAGGTCAGTGAAAGCATT
PBM binding z-score [1]: 0.57 | PBM binding z-score [2]: 1.38 | PBM binding z-score [3]: 0.935 | PBM binding z-score [4]: -0.419 | PBM binding z-score [5]: 0.673 | PBM binding z-score [6]: -0.228 | PBM binding z-score [7]: -0.117 | PBM binding z-score [8]: -0.486 | PBM binding z-score [9]: -0.493

CTATGTAGGTTAAGGGGGTCATTGAGTTTGAAAG
PBM binding z-score [1]: 5.19 | PBM binding z-score [2]: 4.98 | PBM binding z-score [3]: 2.68 | PBM binding z-score [10]: 6.12 | PBM binding z-score [6]: 8.96 | PBM binding z-score [7]: 7.92 | PBM binding z-score [8]: 5.98 | PBM binding z-score [9]: 8.13

ACTTACGGGTCAACGACGTTATAGCACGCGTATA
PBM binding z-score [1]: 6.03 | PBM binding z-score [2]: 3.91 | PBM binding z-score [3]: 0.144 | PBM binding z-score [4]: 0.83 | PBM binding z-score [5]: 5.66 | PBM binding z-score [6]: 5.3 | PBM binding z-score [7]: 5.09 | PBM binding z-score [8]: 1.83 | PBM binding z-score [9]: 3.59

CCTACTGGGCCATTAAGAGGTCATTGATCATATG
PBM binding z-score [1]: 2.62 | PBM binding z-score [2]: 4.19 | PBM binding z-score [3]: 6.58 | PBM binding z-score [4]: 0.0638 | PBM binding z-score [5]: 3.94 | PBM binding z-score [6]: 2.19 | PBM binding z-score [7]: 3.06 | PBM binding z-score [8]: 0.745 | PBM binding z-score [9]: 2

ACTAGTTGGTCAGCTGGGGTCACACACAATTCGG
PBM binding z-score [1]: 3.81 | PBM binding z-score [2]: 3.01 | PBM binding z-score [3]: 0.525 | PBM binding z-score [4]: 0.369 | PBM binding z-score [5]: 4.47 | PBM binding z-score [6]: 2.37 | PBM binding z-score [7]: 3.06 | PBM binding z-score [8]: 0.707 | PBM binding z-score [9]: 2.36

CCTAGTTGGTCAAGGTCACGCACGCTATAGGTAC
PBM binding z-score [1]: 4.95 | PBM binding z-score [2]: 4.55 | PBM binding z-score [3]: 2.22 | PBM binding z-score [4]: 0.524 | PBM binding z-score [5]: 4.31 | PBM binding z-score [6]: 3.69 | PBM binding z-score [7]: 4.15 | PBM binding z-score [8]: 1.96 | PBM binding z-score [9]: 3

CCTAGATGGTCAGGAGGTCACACACCGGATATGA
PBM binding z-score [1]: 3.84 | PBM binding z-score [2]: 3.42 | PBM binding z-score [3]: 2 | PBM binding z-score [4]: 0.565 | PBM binding z-score [5]: 4.14 | PBM binding z-score [6]: 3.01 | PBM binding z-score [7]: 3.58 | PBM binding z-score [8]: 1.24 | PBM binding z-score [9]: 2.41

CCTACTGGGCCATTCAGAGGTCATCGATCATATG
PBM binding z-score [1]: 2.91 | PBM binding z-score [2]: 4.22 | PBM binding z-score [3]: 6.05 | PBM binding z-score [4]: 0.293 | PBM binding z-score [5]: 4.19 | PBM binding z-score [6]: 2.51 | PBM binding z-score [7]: 3.01 | PBM binding z-score [8]: 1.49 | PBM binding z-score [9]: 2.37

CCTACTGGGCCATTCAGAGGTCACTGATCATATG
PBM binding z-score [1]: 1.98 | PBM binding z-score [2]: 3.26 | PBM binding z-score [3]: 4.37 | PBM binding z-score [4]: 0.018 | PBM binding z-score [5]: 3.77 | PBM binding z-score [6]: 2.57 | PBM binding z-score [7]: 3.18 | PBM binding z-score [8]: 0.819 | PBM binding z-score [9]: 2.14

ATATGTAGGTTAGCTGGAGTCATTCAGACTAGGC
PBM binding z-score [1]: 0.00563 | PBM binding z-score [2]: 1.28 | PBM binding z-score [3]: -0.0336 | PBM binding z-score [4]: 0.0591 | PBM binding z-score [5]: 2.34 | PBM binding z-score [6]: 3 | PBM binding z-score [7]: 2.47 | PBM binding z-score [8]: 0.982 | PBM binding z-score [9]: 1.63

ATGGAAAGGTCGTGAGGTGAGTATACAGAAAGGC
PBM binding z-score [1]: 5.97 | PBM binding z-score [2]: 4.01 | PBM binding z-score [3]: 0.412 | PBM binding z-score [4]: 1.01 | PBM binding z-score [5]: 5.3 | PBM binding z-score [6]: 4.74 | PBM binding z-score [7]: 4.66 | PBM binding z-score [8]: 1.89 | PBM binding z-score [9]: 3.12

CATAGTTGGTCAAGGTCACACACGCTATAGGTAC
PBM binding z-score [1]: 4.26 | PBM binding z-score [2]: 4.07 | PBM binding z-score [3]: 1.83 | PBM binding z-score [4]: 1.1 | PBM binding z-score [5]: 4.12 | PBM binding z-score [6]: 3.78 | PBM binding z-score [7]: 3.92 | PBM binding z-score [8]: 1.88 | PBM binding z-score [9]: 3.28

ATCGAAAGGTCGAGTTGAGTATAGAGAAAGGGAA
PBM binding z-score [1]: 4.54 | PBM binding z-score [2]: 3.84 | PBM binding z-score [3]: 0.29 | PBM binding z-score [4]: 1.04 | PBM binding z-score [5]: 4.32 | PBM binding z-score [6]: 2.44 | PBM binding z-score [7]: 2.9 | PBM binding z-score [8]: 0.961 | PBM binding z-score [9]: 2.07

TAGCCTAGGTCATGCGGGTCAGTATAGTGTCGGC
PBM binding z-score [1]: 4.39 | PBM binding z-score [2]: 3.93 | PBM binding z-score [3]: 1.06 | PBM binding z-score [4]: 0.0417 | PBM binding z-score [5]: 4.05 | PBM binding z-score [6]: 2.77 | PBM binding z-score [7]: 3.43 | PBM binding z-score [8]: 0.354 | PBM binding z-score [9]: 2.32
